Source: PubChem (National Center for Advancing Translational Sciences (NCATS))
Hits are enriched below; roughly 19% of the tested compounds scored in any of these assays.
KB-3-1 cytotox – KB-3-1 parental cell cytotoxicity. KB-3-1 viability, CellTiter-Glo ATP luminescence, 72 h. Potency, µM (doses to about 46.1 µM), hits mostly cytotoxic. AID 1347075. 400,000 tested, 1.4% active; note: nearly all actives have a fitted effect of over 60% in size
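Using CellTiter-Glo luminescence, growth of non-resistant KB-3-1 adenocarcinoma cells is assessed 72 h after pin-tool compound addition at 37 °C. Normalized responses across the concentration series yield fitted curves.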
TDP1 cell noCPT – qHTS for Inhibitors of human tyrosyl-DNA phosphodiesterase 1 (TDP1): qHTS in cells in absence of CPT | Potency, µM (titrated, usually from 46.2 µM), for the others: at the top dose activity change, negative = growth inhibition, actives largely listed as inhibitors | AID 686978, 2013 | DT40 Tdp1-/- hTDP1 cells, no CPT, ATP luminescence, 48 h | 420,000 tested, 15% active; note: nearly all actives have a fitted effect of over 55% in size
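Stably hTDP1-transfected Tdp1-null chicken DT40 cells were treated with library compounds minus camptothecin and grown for at least 48 hr at 37 °C, after which cellular ATP was quantified by luminescence.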
TDP1 cell CPT – DT40-hTDP1 cell growth loss with CPT; 420,000 tested, 12% active; AID 686979; Potency, µM (series often up to 46.2 µM), for the others: top-dose activity change, negative = growth inhibition, actives largely listed as inhibitors; chicken DT40 Tdp1-/-;hTDP1 cells + 20 nM CPT, ATP luminescence, 48 h; note: nearly all actives have a fitted effect of over 55% in size
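Chicken DT40 Tdp1-/- cells complemented with human TDP1, 400 cells/well, exposed to compounds plus 20 nM camptothecin for at least 48 h at 37 C; viability read as ATP content by CellTiter-Glo luminescence.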
HT1080 IDH1KD tx – kills HT-1080 cells with IDH1 knockdown | HT-1080 IDH1 knockdown viability, ATP luminescence, 48 h | Potency, µM (top dose mostly 46.1 µM), for the others: top-dose activity, negative = toxicity, usual class: cytotoxic | 360,000 tested, 2% active;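 note: 0% = DMSO wells and -100% = cell-free medium wells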
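After a 2 h attachment period, IDH1KD HT-1080 cells took pin-transferred compound for 48 h at 37 °C; ATP-based luminescence after 10 min room-temperature reagent incubation reported viability.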
HT1080NT lethal – kills 2HG-producing HT-1080-NT fibrosarcoma cells | HT-1080-NT fibrosarcoma viability, CellTiter-Glo ATP luminescence, 48 h | Potency, µM (top dose mostly 46.1 µM), for inactives: at the highest dose activity, negative = less viability, most hits filed as cytotoxic | 360,000 tested, 1.6% active;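 note: NT is the 2HG producing partner of a matched IDH1 knockdown line; 0% = DMSO-treated cells and -100% = media-only wells without cells; nearly all actives have a fitted effect of over 55% in size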
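Luminescent CellTiter-Glo readout after 48 hours of compound exposure at 37 degrees C defined viability of HT-1080-NT cells. Activity was normalized to DMSO wells and cell-free media wells; concentration-response curves were fitted and assigned curve classes.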
KB-V1 cytotox – KB-V1 MDR subline cytotoxicity; KB-V1 MDR cells viability, CellTiter-Glo, 72 h; AID 1347076; Potency, µM (top dose mostly 46.1 µM), actives largely listed as cytotoxic; 400,000 tested, 3.4% active; note: nearly all actives have a fitted effect of over 60% in size
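Following 72 h at 37 degrees C with compound, KB-V1 cell viability was read by CellTiter-Glo luminescence, medium being phenol-red-free DMEM plus 10% FBS; concentration-response parameters came from normalized, curve-fitted qHTS data.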
An asterisk follows results filed as active; i = inactive; ? = inconclusive; / = no result given; [ ] = another dose, or the depositor's remark. Calls come from the whole dose curve; as a rule, active = well fitted curve in the direction sought with a large enough effect; inconclusive = small, poorly fitted or top-dose-only effect, or another doubt; inactive = no such curve, though single readings can be large; an effect the other way counts as inactive or inconclusive. Unless noted, % is set by controls: 0 for no effect and ±100 for the full control effect; potency is the fitted concentration of half-maximal effect.

SMILES	KB-3-1 cytotox	TDP1 cell noCPT	TDP1 cell CPT	HT1080 IDH1KD tx	HT1080NT lethal	KB-V1 cytotox
COc1cc(OC)cc(C(=O)NNC(=O)c2ccccc2Br)c1	i	4.9%	10.9%	9.1%	18.6%	i
COc1cccc(-c2ccc(NC(=O)C3CCCN(CCCn4cccn4)C3)cc2)c1 (stereo not drawn)	i	?	?	3.2%	-13.9%	i
Cc1ccc(OC2CCN(C(=O)C3CCC(=O)N(C4CC4)C3)CC2)cc1 (stereo not drawn)	?	-3.6%	-3.9%	-2.3%	2.6%	i
COC(=O)C1=C(C(=O)OC)[C@]2([C@H]3CCCCN[C@@H](Cc4ccccc4)C(=O)N3Cc3ccccc3)C=C[C@H]1O2	?	6.51µM*	5.8µM*	-19.7%	-10.0%	?
O=C(CCNS(=O)(=O)c1ccccc1)NNC(=O)COc1ccccc1F	i	13.9%	4.6%	3.8%	-3.2%[9.24 µM]	?
O=C(O)CN1C(=O)S/C(=C\c2cccnc2)C1=O	i	-1.9%	-1.6%	1.3%	1.5%	i
CCN(CCn1cccn1)C(=O)c1cccc(OC2CCN(S(C)(=O)=O)CC2)c1	i	-24.5%	-9.4%	3.4%	4.3%	?
O=C(NNc1cccc(Cl)n1)c1ccc(Cl)cc1Cl	i	1.8%	0.3%	1.8%	-1.0%	i
Cc1c(F)cccc1NS(=O)(=O)c1cccs1	i	-5.4%	7.5%	/	/	i
CCCCn1c(=N)n(CC(O)COc2ccc(C)cc2)c2ccccc21 (stereo not drawn)	17.8µM*	4.11µM*	6.51µM*	11.2µM*	?	?
Cc1cc(C)c(C)c(S(=O)(=O)N2CCN(C(=O)C3CCC3)CC2)c1C	?	?	-27.4%	-22.4%	-3.4%	?
c1ccc(CCn2nnnc2C(c2cccnc2)N2CCN(c3ccccc3)CC2)cc1 (stereo not drawn)	i	11.2µM*	13µM*	-3.2%	-6.4%	10.3µM*
COc1ccc(/C=C/C(=O)Nc2ccccc2C)cc1S(=O)(=O)N1CCOCC1	?	-26.0%	?	-1.3%	13µM*	i
CCOc1cc(CNc2ccc(O)cc2)ccc1OCc1ccc(Cl)cc1Cl	i	14.6µM*	14.6µM*	-22.2%	-6.5%	?
N#CC1(c2ccccc2)CCCN1C(=O)c1ccccc1Br (stereo not drawn)	i	?	?	-0.8%	-0.5%	i
C[C@@H]1CN([C@H](C)CO)C(=O)c2cc(NC(=O)Nc3ccc(F)cc3)ccc2O[C@@H](C)CCCCO[C@H]1CN(C)S(=O)(=O)c1ccc(Cl)cc1	i	?	25.9µM*	-19.8%	-25.8%	i
COc1ccc(NC(C)=O)cc1S(=O)(=O)Nc1ccc2c(c1)OCCO2	i	-8.4%	2.2%	-0.3%	-4.1%	i
CCCOc1ccc(C(=O)Nc2ccc(NC(=O)c3ccccc3)c(C)c2)cc1	i	16.4µM*	?	/	/	i
COc1ccc(NC(=O)CCc2ccccc2)cc1NC(=O)c1ccco1	i	-17.4%	-0.5%	-10.6%	-25.7%	7.31µM*
COc1ccccc1CN(CC(=O)NCc1ccc2c(c1)OCO2)C(=O)c1ccc2c(c1)OCCO2	i	20.6µM*	?	6.4%	2.1%	i
Cc1ccc(C)c(-c2nnc(NC(=O)CCS(=O)(=O)c3ccccc3)o2)c1	i	?	?	-12.5%	2.1%	i
Cn1c(=O)c2c(nc(Br)n2Cc2ccc3ccccc3c2)n(C)c1=O	7.31µM*	?	20.6µM*	-27.5%	?	2.59µM*
COc1ccc(NC(=S)Nc2ccc3nsnc3c2)cc1	i	18.4µM*	6.51µM*	?	-25.2%	18.4µM*
CCOC(=O)Cn1c(=O)n(-c2cccc(Cl)c2)c2nc(-c3ccccc3Cl)nc(C(N)=O)c21	i	/	/	/	/	i
COC(=O)c1cc(OC)c(OC)cc1NCC(=O)Nc1cccc(C(F)(F)F)c1	i	?	-29.1%	-9.9%	2.0%	?
SMILES	KB-3-1 cytotox	TDP1 cell noCPT	TDP1 cell CPT	HT1080 IDH1KD tx	HT1080NT lethal	KB-V1 cytotox
C=CCNc1nc(Cl)nc(Nc2ccc(OC)cc2)n1	i	-15.5%	-19.0%	-27.5%	?	13µM*
Cc1nn(CC(=O)NCCCN2CCN(C)CC2)c(=O)c2cc(-c3ccccc3)nn12	i	15.8%	4.5%	12.4%	0.7%	?
O=S(=O)(c1ccccc1)c1nc(Nc2ccccc2N2CCOCC2)sc1Cl	i	?	?	-24.5%	?	20.6µM*
COc1ccc(C(=O)n2c(N)nc3ccccc32)cc1OC	i	?	?	18.9%	19.4%	i
COc1ccccc1CNc1nc(NCc2cccs2)nc2ccsc12	i	16.4µM*	?	?	?	i
O=C(CCc1nnc(Cc2c[nH]c3ccccc23)o1)NCC1CC12CCCCC2 (stereo not drawn)	i	25.9µM*	?	-0.8%	-10.6%	i
CN(C)CCCN(C(=O)CCc1ccccc1)c1nc2ccc(Cl)cc2s1	?	23.1µM*	23.1µM*	16.4µM*	23.1µM*	23.1µM*
COc1ccc(CNCCC(c2ccc(F)cc2)c2ccc(OC)cc2)cc1 (stereo not drawn)	23.1µM*	10.3µM*	11.6µM*	20.6µM*	20.6µM*	?
